Bioassay records as filed in PubChem.
MEP2-GFP yeast: modulators of MEP2-GFP levels in yeast, primary screen, S. cerevisiae, multiplex flow cytometry, MLPCN library. S. cerevisiae MEP2-GFP strain, 3 h; 100% = DMSO control level. GFP response vs DMSO, % at 10 µM. 0.51% of 330,000 active;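 active = GFP response versus DMSO above a set limit, roughly screen mean plus 3 SD, cut at about 180% in these data; inconclusive = fewer than 70 cells counted for a yeast strain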;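 also: median GFP fluorescence of the barcode-gated MEP2-GFP cells per well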
RPL19A-GFP yeast: RPL19A-GFP expression modulators in yeast, primary screen, cell-based, S. cerevisiae, multiplex flow cytometry, MLPCN; S. cerevisiae RPL19A-GFP strain, 3 h; stronger effect = lower value; percent response vs DMSO, % at 10 µM; 0.3% of 330,000 active;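 active = percent response vs DMSO below 50%; inconclusive = fewer than 70 events counted for the yeast strain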;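 also: median channel GFP fluorescence of the barcoded RPL19A-GFP strain; lower means less RPL19A-GFP as with rapamycin TOR inhibition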
CIT2 TOR yeast: modulators of CIT2-GFP expression in yeast, primary screen, S. cerevisiae, GFP fusion, multiplex flow cytometry, MLPCN library; S. cerevisiae CIT2-GFP strain, 3 h; 100 means same as DMSO wells; GFP response vs DMSO, % at 10 µM; 0.065% of 320,000 active; AID 2029, 2009;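 active = GFP response relative to DMSO above a set limit, near the screen mean plus 3 SD, cut at about 150% in these data; inconclusive = Fewer than 70 cells measured for a yeast strain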;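 also: ratio of well median GFP fluorescence to mean of DMSO wells on the plate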
DSG3 Ab inh: inhibitors of pemphigus antibody binding to DSG3, primary screen, biochemical, bead-based, flow cytometry, scFv-GFP; binding (percent of control), % at 10 µM; 0.48% of 310,000 active; AID 588358, 2011; DSG3-coupled beads, scFv-anti-DSG3-GFP binding; stronger effect = lower value;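 active = binding more than 3 SD below its plate's average and above zero; inconclusive = below that plate limit but binding exactly zero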;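 also: hits lower antibody fragment binding to DSG3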
Target sequence (P32926 whole entry, looked up, the tested form may be a part): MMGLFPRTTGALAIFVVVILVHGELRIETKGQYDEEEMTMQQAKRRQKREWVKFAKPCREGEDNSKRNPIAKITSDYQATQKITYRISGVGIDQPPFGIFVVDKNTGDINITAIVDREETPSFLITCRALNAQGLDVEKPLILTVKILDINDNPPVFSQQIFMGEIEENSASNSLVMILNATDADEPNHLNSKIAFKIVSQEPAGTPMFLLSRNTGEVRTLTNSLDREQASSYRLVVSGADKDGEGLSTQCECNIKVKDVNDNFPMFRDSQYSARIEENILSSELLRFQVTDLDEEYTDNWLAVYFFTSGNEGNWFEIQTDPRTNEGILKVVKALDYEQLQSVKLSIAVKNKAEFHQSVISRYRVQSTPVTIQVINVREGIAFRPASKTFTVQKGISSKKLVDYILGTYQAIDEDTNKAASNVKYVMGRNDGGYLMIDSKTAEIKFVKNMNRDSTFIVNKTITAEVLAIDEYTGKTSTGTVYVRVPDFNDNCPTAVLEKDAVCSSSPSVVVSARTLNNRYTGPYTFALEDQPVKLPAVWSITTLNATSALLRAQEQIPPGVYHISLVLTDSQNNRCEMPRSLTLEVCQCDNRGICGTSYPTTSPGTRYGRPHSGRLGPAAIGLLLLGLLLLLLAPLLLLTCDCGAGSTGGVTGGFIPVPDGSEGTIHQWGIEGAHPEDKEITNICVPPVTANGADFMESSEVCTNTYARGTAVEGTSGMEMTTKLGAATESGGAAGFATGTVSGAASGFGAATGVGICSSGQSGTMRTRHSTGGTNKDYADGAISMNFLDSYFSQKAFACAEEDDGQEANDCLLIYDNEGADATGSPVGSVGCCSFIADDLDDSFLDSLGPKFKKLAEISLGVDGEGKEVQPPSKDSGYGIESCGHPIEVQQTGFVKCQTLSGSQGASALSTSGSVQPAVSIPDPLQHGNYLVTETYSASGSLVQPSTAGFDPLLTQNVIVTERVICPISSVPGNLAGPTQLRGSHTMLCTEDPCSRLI
AGP1 TOR yeast: modulators of AGP1-GFP expression in yeast TOR pathway, primary screen, cell-based, multiplex flow cytometry, S. cerevisiae, MLPCN library; 3 h; GFP as percent of DMSO wells; 0.02% of 320,000 active; GFP response vs DMSO, % at 10 µM; AID 2066, 2009;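 active = GFP response relative to DMSO above a set limit, near screen average plus 3 SD, cut at about 150% in these data; inconclusive = fewer than 70 cells counted for the yeast strain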;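 also: median GFP channel fluorescence of the gated AGP1 strain per well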
LAP4 TOR yeast: modulators of LAP4-GFP expression in yeast, primary screen, S. cerevisiae, multiplex flow cytometry, MLPCN library | GFP response vs DMSO, % at 10 µM | 3 h; median GFP as percent of DMSO wells | AID 2023, 2009 | 0.34% of 320,000 active;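 active = GFP response vs DMSO above a set limit, about the screen mean plus 3 SD, cut at about 150% in these data; inconclusive = under 70 cell events counted for the yeast strain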
A number is an active result; 0 = inactive; ? = inconclusive; - = no result shown; [ ] = another dose, or the depositor's remark. Compounds with a hit are over-represented: about 1.2% of the library has one in this group of screens.

SMILES	MEP2-GFP yeast	RPL19A-GFP yeast	CIT2 TOR yeast	DSG3 Ab inh	AGP1 TOR yeast	LAP4 TOR yeast
COc1cccc(NC(=O)/C=C/c2ccccc2[N+](=O)[O-])c1	0	0	0	-	0	0
Nc1nc(Nc2cccc(Cl)c2)nc(NCCO)c1[N+](=O)[O-]	0	0	0	0	0	0
O=C(O)CC(c1cccc(Cl)c1)n1cccc1 (configuration not stated)	0	0	-	0	0	0
COc1cc(C(=O)N(CCN(C)C)CC2CCCN(Cc3ccccc3F)C2)ccc1C (configuration not stated)	0	0	0	0	0	0
O=[N+]([O-])c1ccc(C=NN2CCCCCC2)cc1	-	-	-	0	-	-
COc1cc(NC(=O)C/C(C)=N/NC(=O)c2ccccn2)c(OC)cc1Cl	324.4[may fluoresce violet]	48.1[may fluoresce violet]	?	0	?	0
CC1(C)C(=O)Nc2ccccc2N1C(=O)COC(=O)Cc1ccc(Cl)c(Cl)c1	0	0	0	0	0	0
CCOc1cc2[nH]c(=O)n(CCCCCC(=O)NCc3ccco3)c(=O)c2cc1OCC	190[may fluoresce violet]	0	?	0	0	0
COc1ccc(-n2c(SCC(=O)Nc3cc(C)on3)nc3c([nH]c4ccccc43)c2=O)cc1	0	0	0	-8.2	0	0
O=C1/C(=C\c2ccccn2)SC(=S)N1Nc1ncc(C(F)(F)F)cc1Cl	0	0	0	0	0	152
CCOC(=O)C1=C(Cc2ccc(C)cc2)C(=O)c2ccccc2C1=O	0	0	0	-	0	168
Cc1nc(-c2ccc3c(c2)OCCO3)cs1	0	0	0	0	0	0
O=c1cc(-c2c(F)c(F)c(F)c(F)c2F)oc2c(F)c(F)c(F)c(F)c12	0	0	0	-	0	176.8
C#CCOCCOCCOCCNc1nc(N2CCN(C(=O)CCCCCCCCCCNC(=O)[C@H](CCCCN)n3cc(CCO)nn3)CC2)nc(N2CCN(C(=O)CCCCCCCCCCNC(=O)[C@H](CCCCN)n3cc(CCCC(=O)O)nn3)CC2)n1	0	0	0	0	0	0
CC1(C)CC(=O)C=C(c2cccc(OC(=O)c3ccc(-c4ccccc4)cc3)c2)C1=O	-	-	-	0	-	-
O=C(CSc1cn[nH]n1)Nc1ccc(Cl)cc1Cl	239[may fluoresce violet]	0	?	0	?	0
COc1ccc(CCC(=O)NCCOc2ccccc2Cl)cc1	185[may fluoresce violet]	28[may fluoresce violet]	?	0	?	0
COC(=O)c1ccc(NC(=S)NCCCn2ccnc2)cc1	0	0	0	0	0	0
C=C(C)C(=O)Nc1cccc(C2=NOC3(C2)C[C@@H](C(N)=O)N(C(=O)c2cc([N+](=O)[O-])cc([N+](=O)[O-])c2)C3)c1 (some centres not stated)	0	0	0	0	0	0
COc1ccc(OCC(=O)NNC(=S)NC(=O)C2CC2)cc1	0	0	0	0	0	0
CCOc1ccc(NC(=O)c2ccc3c(c2)S(=O)(=O)N=C2CCCCCN23)cc1	-	-	-	78	-	-
COc1cccc(NC(=O)c2cccnn2)c1	0	0	0	0	0	0
Cn1c(CCNC(=O)c2cc(COc3ccc(F)c(F)c3)on2)nc2ccccc21	0	0	0	0	0	0
COc1cc(S(=O)(=O)N2CCOCC2)ccc1NC(=O)c1cc2c(s1)CCC2	233.4[may fluoresce violet]	38.8[may fluoresce violet]	?	0	0	0
CC(C)(C)SCCNC(=O)CN(c1ccccc1)S(=O)(=O)c1ccc(F)cc1	0	0	0	5.2	0	0
SMILES	MEP2-GFP yeast	RPL19A-GFP yeast	CIT2 TOR yeast	DSG3 Ab inh	AGP1 TOR yeast	LAP4 TOR yeast
CCc1nnc(N/N=C/c2cc(Br)c(O)cc2O)n1N	0	0	0	0	0	0
C=C(C)C(=O)Nc1cccc(C2=NOC3(C2)C[C@@H](C(N)=O)N(C(=O)c2ccc(OC)cc2)C3)c1 (some centres not stated)	0	0	0	69	0	0
CC(C)(C)Nc1nc(Cl)nc(NC2CCCCC2)n1	0	42[may fluoresce violet]	?	0	?	0
Cc1ccc(N2CCN(S(=O)(=O)c3ccc4oc(=O)ccc4c3)CC2)c(C)c1	0	0	0	-	0	0
O=C(CN1C(=O)/C(=C2\SC(=S)N(CCS(=O)(=O)O)C2=O)c2ccccc21)Nc1cccc(Br)c1	0	0	0	45	0	0
C=CCn1c(OCc2ccccc2)n[nH]c1=S	0	0	0	0	0	0
Cc1cc(C)n(-c2ccc(C(=O)N3CCN(S(=O)(=O)c4ccc(C(C)C)cc4)CC3)cc2)n1	221.1[may fluoresce violet]	0	?	0	0	0
OCC1(Cc2ccccc2)CCN(Cc2ccc(-c3ccco3)cc2)CC1	0	0	0	0	0	0
CCOC(=O)c1c(C)nc2sc(C(N)=O)c(N)c2c1-c1ccccc1	0	0	0	0	0	0
O=C(CCCSc1ccccc1)Nc1ccc(Cl)c(S(=O)(=O)N2CCOCC2)c1	0	0	0	-	0	0
CN(C)c1ccc(NC(=O)CSc2nc3ccccc3c(=O)n2CC2CCCO2)cc1 (configuration not stated)	214[may fluoresce violet]	0	?	-	?	0
Cc1cccn2c(=O)c(/C=C(\C#N)C(=O)NC3CCS(=O)(=O)C3)c(Oc3ccccc3Cl)nc12 (configuration not stated)	233.5[may fluoresce violet]	0	?	0	?	0
O=C1CSC(=S)N1/N=C/c1cc(Br)c(O)c(Br)c1	0	0	0	0	0	0
O=C(Nc1ccc(CN2CCOCC2)cc1)c1ccccc1F	0	41[may fluoresce violet]	?	0	0	0
O=C(Nc1nc2c(s1)CCCC2)c1cc2n(n1)C(C(F)(F)F)CC(C1CC1)N2 (configuration not stated)	182[may fluoresce violet]	0	?	0	-	0
Cc1oc(S(=O)(=O)N2CCCCC2)cc1NC(=O)Nc1ccc(F)cc1	0	0	0	91	0	0
COc1cccc(-n2nnnc2SCC(=O)Nc2ccccc2OC)c1	0	0	0	0	0	0
COc1cc(C(C(=O)NC(C)(C)C)N(C(=O)CNC(=O)c2cccs2)c2cccnc2)cc(OC)c1OC (configuration not stated)	0	0	0	-	0	0
NCCCn1c(C(=O)c2ccc(Cl)cc2)c2ccc([N+](=O)[O-])cc2[n+]1[O-]	0	0	0	0	0	0
CCOC(=O)CCCCCC(=O)Nc1ccc2c(c1)CC(=O)N([C@H](C)CO)C[C@H](C)[C@H](CN(C)S(=O)(=O)c1ccc(OC)cc1)O2	-	-	-	0	-	-
CCN(C(=O)Cn1cnc2ccccc2c1=O)C1CCS(=O)(=O)C1 (configuration not stated)	0	0	0	0	0	0
COc1ccc(S(=O)(=O)N2CCOCC2)cc1Cl	298.9[may fluoresce violet]	0	?	0	0	0
Cc1cc(C)cc(N(C(=O)c2csnn2)C(C(=O)NC2CCCC2)c2cccnc2)c1 (configuration not stated)	183.8[may fluoresce violet]	0	?	0	0	0
COc1cccc(NC(=O)/C=C/c2ccc(S(=O)(=O)N3CCOCC3)cc2)c1	0	0	0	73.3	0	0
COc1ccc(/C=C2\C(=O)ON=C2c2ccccc2)cc1OC	0	0	0	0	0	0
Cc1cc(=O)n2nc(-c3ccccc3)sc2n1	0	0	0	0	0	0
CS(=O)(=O)c1ccc(Cl)c(NC(=O)CNC(=O)c2ccc3c(c2)OCO3)c1	0	0	0	0	0	0
N#C/C(=C\c1cccs1)C(=O)Nc1ccccn1	0	0	0	0	0	0
COc1ccc(C2C(C(=O)NCc3ccccc3)=C(C)Nc3ncnn32)cc1OC (configuration not stated)	199.8[may fluoresce violet]	0	?	0	?	0
